From PubChem BioAssay AID1159506 (National Center for Advancing Translational Sciences (NCATS), 2015) come the findings set out here.

The full ranking holds about 59,000 sequences; the median of the read-out is about -0.00055, and the lowest 2% start at about -2. Shown is part of a subset that was picked to be rich in the lowest values.

The experiment is described as follows: Identification of proteins required for the processing of the EWS-FLI1 nascent transcript.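 Note: robust z of luciferase light less the median z of siRNAs with the same seed.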 The note with it: TC32 Ewing sarcoma NR0B1-luc vs CMV-luc (EWS-FLI1 target promoter against control promoter), 48 h; screened at 20 nM (by protocol). The procedure, abridged: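 Parallel TC32-NR0B1-luc and TC32-CMV-luc reverse transfections with 20 nM siRNA in RPMI-1640/10% FBS, luciferase measured 48 h later. Seed-adjusted z-scores from normalized, z-score-MAD transformed data; AllStars negative and siGL4 controls on each plate.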
As for UAUCUAACUUCUGUCCCGC against HCCS, the seed-corrected z-score is 0.00186.
UUUCGUCUCAGCACUGCAC against ANKMY1 had a seed-corrected z-score of 0.0118.
As to AAGCAUAAAAGGUUCCUGU against IRF4, the seed-corrected z-score is 0.397.
Then AUUCUCACCAGACAUCCUG against KRT74, with 1.12; and UCUUGGAGUUCCGUCUUUG against FGF20, with -0.184.
Then UAUGAAGAGGAGACCAACC against PSMD10, with -0.0551; and UUUGUAGCAAGGAAUACAG against OR7A5, with -3.5; and AUUCUUAUCCCAGCGGAGC against PGM2L1, with 0.162.
As for UAAGAAAAAGCGGAGUUCG against FZD7, the seed-corrected z-score is 0.0443.
Take UUUCGGUAGUAGGAUUUCC against RBAK: the seed-corrected z-score is 0.44.
The same measure for UACUAUGUCUUCAAGAUCC against CD99L2: 0.481; for UAACUGUUUAGCGAUGUCC against TBC1D1: -2.09.
AACAUAACAGUUGAAGUGA against TMEM244 displayed a seed-corrected z-score of -0.604.
With ACCGUUGUAGUCUCCAUCG against ANO1, the seed-corrected z-score is -11.8.
Then UUUGAGUCUAGUGGGAUAG against SLC22A10, with 0.479; and UAUGCUCUCUGAUCGAAUG against ATG16L1, with 0.136; and AUAUUAAGCAGACAACUCC against DIRC2, with 0.227.
Take UUCGCUGACUCUGUAACCC against CACNB4: the seed-corrected z-score was -0.0786.
For the sequence AUCGUAACAAGAAAGUUCC against RNF17, the seed-corrected z-score amounted to 1.39.
AUUUAUUCCGGACACGUGG against GLI4 yielded a seed-corrected z-score of -2.01.
For CAGCCAUCUAGGAUGAGCC against RPL10P8, the seed-corrected z-score worked out at -0.668.
Then UCCUUUAACAACAAGUUGU against IL10, with -0.0724; and UUAGAUCUUGAAAGAGUUC against ETV1, with -0.0727.
UUCGACUUGGUUGCAAUGG against PPBP displayed a seed-corrected z-score of 0.68.
With UUCUUUUGUCCAUACAAUC against TAS2R45, the seed-corrected z-score was -2.34.
Then UCUGGUACUCAGAAGGUCC against COPS5, with 1.12; and AUGUGGACAGCGUAGCUCC against FUT4, with -0.421; and UCAGCUCGGAUUUCACGGC against SHISA7, with 0.404.
On to AUAGAAGUCAACCUCAUUC against CASQ2, for which the seed-corrected z-score is 0.181.
Regarding UCCUUGUACACGGCCAGCU against PCED1CP, the seed-corrected z-score was determined as 0.3.
As for AAAGUAGUCACCUGGACCA against ODF3, the seed-corrected z-score was -2.14.
On to AAACUGGUCAUCAUCCACC against SIKE1, for which the seed-corrected z-score was 0.42.
The same measure for UGUGGGUUAAAAGUCAGCA against CDK4: -1.59; for UUGACAGUUUCCAUCAGGC against PLIN3: 0.105.
Then UCUGUUGCUGCCUAAACUC against TMEM198B, with 0.298; and UGCGUUUUCAGCUGGUUAC against MYNN, with -3.83; and UUUGUGCUGCUUGUUCUCG against ADCK3, with -1.
The same measure for UAUCUUCAGAUCGCUGUAC against ANKFY1: 0.715.
UAGUUGGUGAGGAUCACGG against REN yielded a seed-corrected z-score of -0.578.
Then UGAGGUUAAAGAAGGUGAC against HRH3, with -0.214.
Turning to UCACGAAGAGUUGCAACUG against ALB, the seed-corrected z-score was -3.99.
The sequence UCAUUGACAUUGGUCACGG against CYP27C1 gave a seed-corrected z-score of -0.22.
The same measure for UGAGUGAAGUGCGAUAUCC against ELL: 0.176.
UGACGUACCAGCACUGCGU against ADM2: the seed-corrected z-score is -13.6.
The same measure for AAUGUUUCAAGAAGCUGCU against MED9: -1.82; for AUCGCUCCCAUAGUUCACC against KRT20: -0.0454.
Turning to UACGUUCUGAAUCAAGAAG against DENND5A, the seed-corrected z-score is -0.28.
The same measure for UUUGAAAUUUGUCAGGUCU against PQLC2L: -0.634.
The same measure for UUCUAGAUAAUAACUCUCC against CCDC47: 0.297.
For the sequence AGUGGAACAAGAUCUCAGU against NOL6, the seed-corrected z-score was 0.803.
The same measure for UCCCAUUCCACUGCUACUG against RBMX: -2.45; for UAGACGAUAAGACUCUUUC against NCOA7: -0.339.
Then UACGAUAUUGUUGCUACAG against SLIT2, with -0.0537; and UAAUGAGCAGUGACUCUGG against BTBD11, with 0.456; and UAUAUGUCCGGGCGUGUUC against MAPK11, with 0.187.
Then UUUAAGCAACCGUCGUUGG against RPS23P8, with -9.97.
The sequence UAAGAUGAGAGAGUGUCCA against TAS2R1 registered a seed-corrected z-score of 0.755.
Consider UCUGUUACUUCUGGUUUGC against BAAT, for which the seed-corrected z-score was -0.229.
Then UAUCUCCUCAGCUAAUUCG against SLC17A8, with 0.0229; and UUCCUUGAUAGGUAUGUAU against LOC388813, with -0.0267; and UAUUUGUUUCACCUCACUG against DNAJC8, with 1.25.
On to UGUUGUCGCAGUGAGGAGC against KIAA0141, for which the seed-corrected z-score is -2.
For the sequence UAGAGUUCCAGCUAGGGUG against CTRL, the seed-corrected z-score was found to be -0.507.
The same measure for UUCGUUUCGUCUCUUCUAG against ESCO1: 1.44; for UUUGAUAGAGGUGCGGACG against OR6F1: -0.169.
As for AAUGUUGUAGUUGAUUAGC against CCDC178, the seed-corrected z-score is -0.836.
For the sequence UUAGGGAUGACGUGGGUGC against GRIN1, the seed-corrected z-score is -2.06.
The same measure for AAUGGAUCCAAAGAGGCUA against KIFC2: 0.744.
Then UUCUCUCAAGCUUCAAUGG against ZNF286A, with 0.716; and UUGGGUAUUGUUCUUGACU against SNRPD2, with -2.58; and AUAGAUACCUAGGUCAACC against NEU3, with 0.24.
Consider AGCUUUUCCAAAACCGUGC against NGDN, for which the seed-corrected z-score was determined as 2.14.
Then AAACACUCCACUGAUGUGC against IFT140, with -0.256.
On to UGUUGUUUACGUUCGAUUG against ADD3, for which the seed-corrected z-score is -0.745.
Consider AUAUGUUUACUACCGGUGC against CYP4Z1, for which the seed-corrected z-score was -0.0519.
Turning to UGAUGGUCAACUUGAUGCC against LCK, the seed-corrected z-score was -4.01.
The same measure for UUGCCGUAGACAGCAUGGG against GPR173: -0.733.
Consider AAACUGCUUCCGGACAUUG against ACAD8, for which the seed-corrected z-score was -1.71.
With UCUUGCUCUAGUGUCCUGG against DNAJC17, the seed-corrected z-score was -2.46.
The same measure for UUUGCUACAGAAUUGCUUG against ANAPC16: -1.17; for UUUGGGACAAGGCACAAGC against PRKCDBP: 0.468; for AAAUGAUCUGGUUUCCUUC against OLFML1: -0.829.
Then AUCUGUACAAAUCUCUUUG against ZNF140, with -0.593; and UGUAGUAGAACUUCCUGGG against HS6ST1, with -1.42; and UAGCAGAUAGGUCUCAAUG against MYH11, with -0.244.
